# According to PMC7862700, “An all-to-all approach to the identification of sequence-specific readers for epigenetic DNA modifications on cytosine”:
# Key:
# Test in all cases: DAPPL (digital affinity profiling via proximity ligation, sequencing); 10 mM Tris-HCl pH 7.5, 50 mM NaCl, 1 mM DTT, 4% glycerol, room temperature, 30 min; GST-TFs on glutathione beads, 16-mer random dsDNA library, 0.1% formaldehyde crosslink after washing; high values mean tight binding
# FEV = target: T1, FEV (Homo sapiens, UniProt Q99581 1-238); conditions: protein: recombinant; tags: N-terminal GST; dsDNA, one strand shown
# T1 sequence: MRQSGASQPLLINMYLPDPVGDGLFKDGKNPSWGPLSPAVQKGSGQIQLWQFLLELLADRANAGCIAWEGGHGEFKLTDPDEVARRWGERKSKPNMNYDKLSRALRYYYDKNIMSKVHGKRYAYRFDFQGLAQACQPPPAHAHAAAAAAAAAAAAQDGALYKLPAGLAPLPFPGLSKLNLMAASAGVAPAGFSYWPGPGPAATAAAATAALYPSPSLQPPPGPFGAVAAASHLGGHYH
# Method in brief: (§1)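 Pools of DNA-barcoded human transcription factors, expressed in yeast as GST fusions on glutathione beads and combined with a tag-only sample, were incubated with 200 nmole of a 16-mer random double-stranded DNA library. Incubation took 30 min at room temperature in Tris/NaCl/DTT/glycerol buffer and was followed by washing, 0.1% formaldehyde crosslinking, proximity ligation (BsaI/T4 ligase, 1 h, 37 °C), PCR amplification and sequencing on an Illumina NextSeq500. Binding signal is the ratio of a hexamer's read frequency for a factor to its frequency for the tag-only sample.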
# ETV5 = ETV5 (Homo sapiens, UniProt P41161 1-510); conditions: protein: recombinant; tags: N-terminal GST; dsDNA, one strand shown
# ETV5, sequence (P41161 whole entry): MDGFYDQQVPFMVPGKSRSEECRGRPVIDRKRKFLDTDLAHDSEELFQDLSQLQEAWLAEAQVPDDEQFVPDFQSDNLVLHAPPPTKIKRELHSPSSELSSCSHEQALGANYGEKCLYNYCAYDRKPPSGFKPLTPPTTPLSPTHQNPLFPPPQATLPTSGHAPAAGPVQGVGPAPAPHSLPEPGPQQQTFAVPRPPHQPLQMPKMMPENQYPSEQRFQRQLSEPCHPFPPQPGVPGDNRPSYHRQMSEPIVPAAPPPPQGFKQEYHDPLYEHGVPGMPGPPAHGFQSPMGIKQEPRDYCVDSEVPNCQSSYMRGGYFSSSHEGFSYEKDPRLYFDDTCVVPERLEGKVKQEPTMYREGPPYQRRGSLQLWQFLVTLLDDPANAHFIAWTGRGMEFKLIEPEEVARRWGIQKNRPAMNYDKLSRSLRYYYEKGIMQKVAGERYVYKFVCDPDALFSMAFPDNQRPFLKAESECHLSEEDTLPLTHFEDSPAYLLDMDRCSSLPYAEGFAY
# Method in brief: as §1
# HSF1 = HSF1 (Homo sapiens, UniProt Q00613 1-529); conditions: protein: recombinant; tags: N-terminal GST; chain copies: 3; dsDNA, one strand shown
# HSF1, sequence (Q00613 whole entry): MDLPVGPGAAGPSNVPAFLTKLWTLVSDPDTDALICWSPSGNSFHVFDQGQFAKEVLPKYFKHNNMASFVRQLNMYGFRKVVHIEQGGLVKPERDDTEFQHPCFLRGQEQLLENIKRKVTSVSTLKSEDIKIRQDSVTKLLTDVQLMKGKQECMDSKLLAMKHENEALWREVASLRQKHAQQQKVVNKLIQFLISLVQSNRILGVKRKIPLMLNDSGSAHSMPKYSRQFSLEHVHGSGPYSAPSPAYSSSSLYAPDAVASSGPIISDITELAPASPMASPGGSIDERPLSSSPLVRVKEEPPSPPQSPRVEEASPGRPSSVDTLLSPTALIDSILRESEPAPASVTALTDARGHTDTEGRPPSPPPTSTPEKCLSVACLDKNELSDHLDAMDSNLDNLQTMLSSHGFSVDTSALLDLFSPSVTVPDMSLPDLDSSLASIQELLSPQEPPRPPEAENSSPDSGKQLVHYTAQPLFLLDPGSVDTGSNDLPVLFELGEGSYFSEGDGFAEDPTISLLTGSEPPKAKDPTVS
# Method in brief: as §1
# SPIC = target: T2, SPIC (Homo sapiens, UniProt Q8N5J4 1-248); conditions: protein: recombinant; tags: N-terminal GST; dsDNA, one strand shown
# T2 sequence: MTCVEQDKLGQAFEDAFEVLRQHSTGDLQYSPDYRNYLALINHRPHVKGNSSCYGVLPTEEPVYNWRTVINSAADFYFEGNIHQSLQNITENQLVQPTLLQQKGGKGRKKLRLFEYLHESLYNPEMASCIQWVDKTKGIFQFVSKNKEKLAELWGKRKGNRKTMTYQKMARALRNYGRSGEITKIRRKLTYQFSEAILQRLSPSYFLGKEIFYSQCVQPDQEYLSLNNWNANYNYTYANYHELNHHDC
# Method in brief: as §1
# ELF4 = ELF4 (Homo sapiens, UniProt Q99607 1-663); conditions: protein: recombinant; tags: N-terminal GST; dsDNA, one strand shown
# ELF4, sequence (Q99607 whole entry): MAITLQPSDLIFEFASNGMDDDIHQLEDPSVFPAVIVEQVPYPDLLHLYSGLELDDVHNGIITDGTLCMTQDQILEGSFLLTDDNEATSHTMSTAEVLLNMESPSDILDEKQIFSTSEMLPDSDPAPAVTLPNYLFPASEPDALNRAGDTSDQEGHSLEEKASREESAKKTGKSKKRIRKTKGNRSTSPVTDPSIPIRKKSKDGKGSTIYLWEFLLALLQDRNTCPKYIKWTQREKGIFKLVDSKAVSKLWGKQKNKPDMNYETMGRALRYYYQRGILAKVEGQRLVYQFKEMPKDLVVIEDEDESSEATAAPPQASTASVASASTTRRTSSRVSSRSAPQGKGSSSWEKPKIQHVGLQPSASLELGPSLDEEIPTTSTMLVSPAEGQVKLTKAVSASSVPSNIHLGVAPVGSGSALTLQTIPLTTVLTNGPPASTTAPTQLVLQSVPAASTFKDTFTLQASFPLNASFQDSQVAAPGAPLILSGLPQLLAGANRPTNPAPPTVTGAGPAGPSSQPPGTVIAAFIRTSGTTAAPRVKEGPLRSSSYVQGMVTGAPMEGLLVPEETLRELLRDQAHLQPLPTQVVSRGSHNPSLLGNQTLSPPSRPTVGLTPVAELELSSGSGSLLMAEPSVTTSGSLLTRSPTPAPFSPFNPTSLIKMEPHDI
# Method in brief: as §1
# ELK4 = target: T3, ELK4 (Homo sapiens, UniProt P28324-2 1-405); conditions: protein: recombinant; tags: N-terminal GST; dsDNA, one strand shown
# T3 sequence: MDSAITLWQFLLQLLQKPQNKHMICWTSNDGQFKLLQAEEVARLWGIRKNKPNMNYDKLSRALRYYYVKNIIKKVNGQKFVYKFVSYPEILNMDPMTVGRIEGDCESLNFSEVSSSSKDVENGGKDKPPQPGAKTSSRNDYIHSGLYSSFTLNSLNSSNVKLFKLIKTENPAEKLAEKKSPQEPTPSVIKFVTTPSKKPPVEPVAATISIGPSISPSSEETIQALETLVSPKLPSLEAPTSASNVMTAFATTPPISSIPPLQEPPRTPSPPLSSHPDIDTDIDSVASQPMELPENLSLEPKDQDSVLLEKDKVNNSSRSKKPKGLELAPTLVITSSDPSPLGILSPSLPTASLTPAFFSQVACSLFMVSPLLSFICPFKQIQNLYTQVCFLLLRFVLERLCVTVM
# Method in brief: as §1
# ETV2 = target: T4, ETV2 (Homo sapiens, UniProt O00321 1-342); conditions: protein: recombinant; tags: N-terminal GST; dsDNA, one strand shown
# T4 sequence: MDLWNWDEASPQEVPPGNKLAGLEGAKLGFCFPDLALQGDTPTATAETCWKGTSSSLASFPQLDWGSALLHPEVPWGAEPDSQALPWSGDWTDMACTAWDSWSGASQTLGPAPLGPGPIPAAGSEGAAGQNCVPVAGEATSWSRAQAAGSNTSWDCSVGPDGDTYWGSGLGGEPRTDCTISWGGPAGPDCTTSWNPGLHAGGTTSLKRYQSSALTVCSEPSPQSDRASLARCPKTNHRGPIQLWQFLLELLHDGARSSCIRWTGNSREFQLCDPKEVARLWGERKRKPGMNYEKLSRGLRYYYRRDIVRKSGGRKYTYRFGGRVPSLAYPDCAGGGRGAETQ
# Method in brief: as §1
# ELF3 = target: T5, ELF3 (Homo sapiens, UniProt P78545 1-371); conditions: protein: recombinant; tags: N-terminal GST; dsDNA, one strand shown
# T5 sequence: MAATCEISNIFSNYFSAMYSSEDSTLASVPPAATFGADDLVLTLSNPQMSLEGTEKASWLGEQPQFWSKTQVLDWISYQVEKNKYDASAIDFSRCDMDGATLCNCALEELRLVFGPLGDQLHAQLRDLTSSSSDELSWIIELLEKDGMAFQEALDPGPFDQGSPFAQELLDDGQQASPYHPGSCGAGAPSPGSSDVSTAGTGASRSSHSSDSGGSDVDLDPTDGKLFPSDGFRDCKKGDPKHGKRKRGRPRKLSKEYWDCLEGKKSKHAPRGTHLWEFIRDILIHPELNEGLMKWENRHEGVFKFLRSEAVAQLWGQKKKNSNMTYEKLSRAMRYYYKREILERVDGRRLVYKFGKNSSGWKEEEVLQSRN
# Method in brief: as §1
# CRX = CRX (Homo sapiens, UniProt O43186 1-299); conditions: protein: recombinant; tags: N-terminal GST; dsDNA, one strand shown
# CRX, sequence (O43186 whole entry): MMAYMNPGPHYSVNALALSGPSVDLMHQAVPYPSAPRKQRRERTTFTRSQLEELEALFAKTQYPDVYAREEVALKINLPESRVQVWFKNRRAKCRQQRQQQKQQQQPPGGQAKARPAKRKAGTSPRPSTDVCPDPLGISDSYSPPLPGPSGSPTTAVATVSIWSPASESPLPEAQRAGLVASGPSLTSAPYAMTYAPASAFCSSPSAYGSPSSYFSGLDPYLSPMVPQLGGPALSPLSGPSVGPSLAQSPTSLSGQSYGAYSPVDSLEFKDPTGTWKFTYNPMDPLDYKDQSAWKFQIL
# Method in brief: as §1
# ETV1 = ETV1 (Homo sapiens, UniProt P50549 1-477); conditions: protein: recombinant; tags: N-terminal GST; dsDNA, one strand shown
# ETV1, sequence (P50549 whole entry): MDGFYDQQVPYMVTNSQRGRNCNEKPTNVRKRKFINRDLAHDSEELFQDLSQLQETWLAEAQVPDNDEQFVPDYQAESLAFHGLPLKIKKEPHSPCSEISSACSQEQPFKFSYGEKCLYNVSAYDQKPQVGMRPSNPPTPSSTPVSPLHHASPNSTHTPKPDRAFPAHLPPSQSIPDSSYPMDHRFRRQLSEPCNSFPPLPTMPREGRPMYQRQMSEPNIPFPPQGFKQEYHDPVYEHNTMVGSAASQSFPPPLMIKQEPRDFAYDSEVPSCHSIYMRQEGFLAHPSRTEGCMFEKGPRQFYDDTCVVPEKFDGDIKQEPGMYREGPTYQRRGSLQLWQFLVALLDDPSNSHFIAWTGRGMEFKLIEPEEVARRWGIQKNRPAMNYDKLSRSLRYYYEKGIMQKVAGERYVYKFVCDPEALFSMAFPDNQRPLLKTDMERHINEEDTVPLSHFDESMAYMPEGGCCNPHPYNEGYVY
# Method in brief: as §1
# ERF = target: T6, ERF (Homo sapiens, UniProt P50548 1-548); conditions: protein: recombinant; tags: N-terminal GST; dsDNA, one strand shown
# T6 sequence: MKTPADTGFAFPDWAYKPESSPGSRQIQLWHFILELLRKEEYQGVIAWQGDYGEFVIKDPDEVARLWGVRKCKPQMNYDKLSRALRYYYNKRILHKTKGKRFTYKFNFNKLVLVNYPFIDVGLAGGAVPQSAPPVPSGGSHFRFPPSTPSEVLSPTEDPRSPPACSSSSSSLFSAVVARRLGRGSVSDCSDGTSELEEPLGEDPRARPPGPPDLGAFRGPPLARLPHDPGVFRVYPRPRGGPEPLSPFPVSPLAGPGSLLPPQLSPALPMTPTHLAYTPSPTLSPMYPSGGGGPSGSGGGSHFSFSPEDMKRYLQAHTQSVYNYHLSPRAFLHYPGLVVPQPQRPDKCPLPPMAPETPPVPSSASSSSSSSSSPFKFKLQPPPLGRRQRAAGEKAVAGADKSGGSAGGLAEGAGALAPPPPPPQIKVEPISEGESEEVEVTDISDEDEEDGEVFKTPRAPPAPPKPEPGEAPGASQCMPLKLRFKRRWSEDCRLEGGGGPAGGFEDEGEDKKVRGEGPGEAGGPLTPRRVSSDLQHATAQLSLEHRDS
# Method in brief: as §1
# ETV3L = target: T7, ETV3L (Homo sapiens, UniProt Q6ZN32 1-361); conditions: protein: recombinant; tags: N-terminal GST; dsDNA, one strand shown
# T7 sequence: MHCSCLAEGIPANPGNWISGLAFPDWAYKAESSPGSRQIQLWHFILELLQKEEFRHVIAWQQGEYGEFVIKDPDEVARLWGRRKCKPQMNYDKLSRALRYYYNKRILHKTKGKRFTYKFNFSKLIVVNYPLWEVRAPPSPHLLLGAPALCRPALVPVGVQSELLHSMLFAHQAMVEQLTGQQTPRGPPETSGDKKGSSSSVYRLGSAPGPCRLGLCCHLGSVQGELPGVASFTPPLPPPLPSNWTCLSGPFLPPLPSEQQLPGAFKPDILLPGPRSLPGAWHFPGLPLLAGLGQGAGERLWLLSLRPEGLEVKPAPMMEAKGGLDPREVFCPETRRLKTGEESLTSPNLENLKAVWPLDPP
# Method in brief: as §1
# ETS2 = target: T8, ETS2 (Homo sapiens, UniProt P15036 1-469); conditions: protein: recombinant; tags: N-terminal GST; dsDNA, one strand shown
# T8 sequence: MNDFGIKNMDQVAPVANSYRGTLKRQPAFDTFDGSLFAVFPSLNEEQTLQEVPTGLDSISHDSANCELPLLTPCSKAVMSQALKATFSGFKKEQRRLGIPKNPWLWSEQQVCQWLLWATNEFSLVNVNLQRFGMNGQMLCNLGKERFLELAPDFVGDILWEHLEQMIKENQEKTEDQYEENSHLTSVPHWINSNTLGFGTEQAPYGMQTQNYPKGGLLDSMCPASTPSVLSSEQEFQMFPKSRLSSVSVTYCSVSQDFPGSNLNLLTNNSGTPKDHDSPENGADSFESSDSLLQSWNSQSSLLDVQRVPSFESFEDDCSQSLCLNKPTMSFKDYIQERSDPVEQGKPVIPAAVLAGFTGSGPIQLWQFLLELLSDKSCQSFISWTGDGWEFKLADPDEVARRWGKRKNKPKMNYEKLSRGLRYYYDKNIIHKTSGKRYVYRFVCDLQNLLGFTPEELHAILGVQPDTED
# Method in brief: as §1
# SPDEF = target: T9, SPDEF (Homo sapiens, UniProt O95238 1-335); conditions: protein: recombinant; tags: N-terminal GST; dsDNA, one strand shown
# T9 sequence: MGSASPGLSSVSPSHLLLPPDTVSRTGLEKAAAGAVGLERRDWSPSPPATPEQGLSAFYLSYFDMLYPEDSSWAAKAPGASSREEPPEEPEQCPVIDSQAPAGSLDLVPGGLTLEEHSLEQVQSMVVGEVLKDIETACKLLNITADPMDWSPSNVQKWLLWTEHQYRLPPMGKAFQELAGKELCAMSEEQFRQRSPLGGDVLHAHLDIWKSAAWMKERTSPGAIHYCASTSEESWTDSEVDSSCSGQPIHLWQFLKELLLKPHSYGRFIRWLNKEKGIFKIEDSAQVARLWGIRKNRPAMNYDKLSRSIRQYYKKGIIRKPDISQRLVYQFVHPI
# Method in brief: as §1
# ETV7 = target: T10, ETV7 (Homo sapiens, UniProt Q9Y603 1-341); conditions: protein: recombinant; tags: N-terminal GST; dsDNA, one strand shown
# T10 sequence: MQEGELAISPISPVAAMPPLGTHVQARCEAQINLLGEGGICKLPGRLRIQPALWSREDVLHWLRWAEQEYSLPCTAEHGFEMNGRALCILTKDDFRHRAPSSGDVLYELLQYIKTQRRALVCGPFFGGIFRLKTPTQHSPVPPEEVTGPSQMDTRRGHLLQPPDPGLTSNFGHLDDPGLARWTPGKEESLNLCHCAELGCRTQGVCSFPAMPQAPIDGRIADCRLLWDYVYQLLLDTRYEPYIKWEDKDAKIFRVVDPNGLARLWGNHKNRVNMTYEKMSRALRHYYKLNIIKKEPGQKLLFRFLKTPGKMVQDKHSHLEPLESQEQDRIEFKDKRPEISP
# Method in brief: as §1
# ELF5 = target: T11, ELF5 (Homo sapiens, UniProt Q9UKW6-2 1-255); conditions: protein: recombinant; tags: N-terminal GST; dsDNA, one strand shown
# T11 sequence: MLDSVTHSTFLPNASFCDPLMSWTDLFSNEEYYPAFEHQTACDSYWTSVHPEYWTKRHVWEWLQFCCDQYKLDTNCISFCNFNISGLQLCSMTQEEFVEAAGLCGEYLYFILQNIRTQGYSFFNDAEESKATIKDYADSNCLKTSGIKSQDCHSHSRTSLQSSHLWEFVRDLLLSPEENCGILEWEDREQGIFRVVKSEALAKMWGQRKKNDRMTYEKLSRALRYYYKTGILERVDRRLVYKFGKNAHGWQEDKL
# Method in brief: as §1
# ETV3 = target: T12, ETV3 (Homo sapiens, UniProt P41162-2 1-143); conditions: protein: recombinant; tags: N-terminal GST; dsDNA, one strand shown
# T12 sequence: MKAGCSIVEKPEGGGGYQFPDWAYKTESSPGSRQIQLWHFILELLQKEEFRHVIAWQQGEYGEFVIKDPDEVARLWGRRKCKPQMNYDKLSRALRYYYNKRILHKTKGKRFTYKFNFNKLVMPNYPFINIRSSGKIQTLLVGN
# Method in brief: as §1
# ETV6 = ETV6 (Homo sapiens, UniProt P41212 1-452); conditions: protein: recombinant; tags: N-terminal GST; dsDNA, one strand shown
# ETV6, sequence (P41212 whole entry): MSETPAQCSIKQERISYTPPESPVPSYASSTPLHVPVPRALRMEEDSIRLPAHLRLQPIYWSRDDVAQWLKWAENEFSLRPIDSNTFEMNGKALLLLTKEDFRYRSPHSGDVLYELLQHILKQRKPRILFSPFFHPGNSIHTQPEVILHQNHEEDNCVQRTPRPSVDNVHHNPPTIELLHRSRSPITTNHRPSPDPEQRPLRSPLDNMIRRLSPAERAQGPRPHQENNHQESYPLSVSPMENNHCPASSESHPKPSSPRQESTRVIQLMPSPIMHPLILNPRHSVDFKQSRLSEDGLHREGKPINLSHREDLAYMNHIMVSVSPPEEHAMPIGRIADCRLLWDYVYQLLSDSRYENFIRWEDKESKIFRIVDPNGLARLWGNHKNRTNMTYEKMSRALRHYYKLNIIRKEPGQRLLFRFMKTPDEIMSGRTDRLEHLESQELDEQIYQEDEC
# Method in brief: as §1
sequence,measurement,setting,value
CATCTT,binding signal,FEV,"1.16 fold enrichment (6-mer frequency, TF over GST control)"
same,binding signal,ETV5,"1.21 fold enrichment (6-mer frequency, TF over GST control)"
same,binding signal,HSF1,"1.17 fold enrichment (6-mer frequency, TF over GST control)"
same,binding signal,SPIC,"1.11 fold enrichment (6-mer frequency, TF over GST control)"
same,binding signal,ELF4,"1.12 fold enrichment (6-mer frequency, TF over GST control)"
same,binding signal,ELK4,"1.31 fold enrichment (6-mer frequency, TF over GST control)"
same,binding signal,ETV2,"1.29 fold enrichment (6-mer frequency, TF over GST control)"
same,binding signal,ELF3,"1.23 fold enrichment (6-mer frequency, TF over GST control)"
same,binding signal,CRX,"1.33 fold enrichment (6-mer frequency, TF over GST control)"
same,binding signal,ETV1,"1.24 fold enrichment (6-mer frequency, TF over GST control)"
same,binding signal,ERF,"1.26 fold enrichment (6-mer frequency, TF over GST control)"
same,binding signal,ETV3L,"1.28 fold enrichment (6-mer frequency, TF over GST control)"
same,binding signal,ETS2,"1.23 fold enrichment (6-mer frequency, TF over GST control)"
same,binding signal,SPDEF,"1.03 fold enrichment (6-mer frequency, TF over GST control)"
same,binding signal,ETV7,"1.25 fold enrichment (6-mer frequency, TF over GST control)"
same,binding signal,ELF5,"1.17 fold enrichment (6-mer frequency, TF over GST control)"
same,binding signal,ETV3,"1.18 fold enrichment (6-mer frequency, TF over GST control)"
same,binding signal,ETV6,"1.25 fold enrichment (6-mer frequency, TF over GST control)"
